Source: PubChem (Sanford-Burnham Center for Chemical Genomics)
TIM10 inh: TIM10 yeast growth inhibition; S. cerevisiae TIM10 strain growth, BacTiter-Glo luminescence, 24 h; inhibition, % at 10 µM; 1.4% of 330,000 active; AID 463195;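 active = inhibition of 40% or more at the single tested concentration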;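 also: wild-type TIM10 isogenic control strain grown at permissive 25 °C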
tim23-1 inh: inhibits growth of tim23-1 mutant yeast; S. cerevisiae tim23-1 growth, BacTiter-Glo luminescence, 24 h; inhibition, % at 20 µM; 1.3% of 330,000 active; AID 463212;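 active = growth inhibition of the mutant yeast at or above 50%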;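 also: temperature-sensitive mutant grown at 25 °C; plate controls were DMSO-treated mutant yeast for no effect and medium wells lacking yeast for full effect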
NALP3 yeast inh: inhibitors of NALP3 inflammasome in yeast. inhibition, % at 10 µM. 0.39% of 330,000 active. Yeast reconstituted NLRP3/ASC/caspase-1, beta-gal luminescence, 24 h;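 active = inhibition of 50% or more; inactive = inhibition below 50%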;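 also: plate controls were induced DMSO wells for no effect and uninduced yeast grown without galactose for full effect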
NALP1 inh: inhibitors of NALP1 inflammasome in yeast | 0.61% of 280,000 active | S. cerevisiae NALP1/ASC/caspase-1 growth, X-gal OD620, 72 h | AID 2071 | inhibition, % at 10 µM; in the data active = inhibition mostly above about 24%, no sharp cut-off; inactive = mostly below about 32%
tim10-1 inh: inhibits growth of tim10-1 mutant yeast. inhibition, % at 20 µM. 2.2% of 330,000 active. S. cerevisiae tim10-1 ts strain growth, BacTiter-Glo, 24 h. AID 463190;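 active = inhibition of at least 40%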;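 also: mutant grown at 25 °C; 0% = DMSO wells with yeast and 100% = wells holding no yeast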
tim10-1 conf: tim10-1 yeast growth inhibition, confirmed. shares compounds with tim10-1 inh. S. cerevisiae tim10-1 ts strain growth, BacTiter-Glo, 24 h. inhibition, % at 20 µM. 56% of 7,400 active;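 active = inhibition of yeast growth at or above a set limit in either of two repeat tests at 20 µM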;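 also: tim10-1 mutant grown at permissive 25 °C to find synthetic lethal compounds; 0% = DMSO yeast wells and 100% = medium wells without yeast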
tim10 confirm: TIM10 yeast growth inhibition, confirmed | inhibition, % at 10 µM | shares compounds with TIM10 inh | 63% of 4,600 active | S. cerevisiae tim10 strain growth, BacTiter-Glo luminescence, 24 h;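 active = inhibition of yeast growth at or above a set limit in either of two replicates at 10 µM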;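 also: this counterscreen used the strain with wild-type TIM10; 0% = yeast with DMSO and 100% = medium wells lacking yeast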
tim23-1 conf: tim23-1 yeast growth inhibition, confirmed | AID 463218 | 83% of 4,400 active | shares compounds with tim23-1 inh | S. cerevisiae tim23-1 growth, BacTiter-Glo luminescence, 24 h | inhibition, % at 20 µM;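 active = inhibition above about 39% in either of two replicate wells at 20 µM, limit read from the data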;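 also: temperature-sensitive tim23-1 mutant grown at 25 °C; 0% = DMSO wells with yeast and 100% = medium wells without yeast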
Numbers without * were called inactive. An excerpt weighted towards active compounds, which were near 4.1% of everything screened.

What do the screens show for `CC(C)(C)OC(=O)C(Cl)(C(=O)OC(C)(C)C)c1ccc2nnnn2n1`?
NALP1 inh: -14

What do the screens show for `CCCN1C(=O)/C(=C/c2ccc(C)s2)SC1=Nc1ccc(OC)cc1`?
TIM10 inh: 6; tim23-1 inh: -6; NALP3 yeast inh: 18; NALP1 inh: 17; tim10-1 inh: 7

How did Cc1c([N+](=O)[O-])c([N+](=O)[O-])nn1CC(=O)N1CCOCC1 do in these assays?
TIM10 inh: 3; tim23-1 inh: -6; NALP3 yeast inh: 11; NALP1 inh: 10; tim10-1 inh: -6

Results for CCn1ccnc1CN(C)C(=O)c1ccc(OC2CCN(CCc3ccccc3)CC2)cc1 ?
TIM10 inh: -13; tim23-1 inh: -19; NALP3 yeast inh: 6; NALP1 inh: -13; tim10-1 inh: -27

How did CCOC(=O)c1sc(=NC(=O)c2c(F)cccc2F)n(C)c1C do in these assays?
TIM10 inh: 47*; tim23-1 inh: 56*; NALP3 yeast inh: 41; NALP1 inh: -6; tim10-1 inh: 43*; tim10-1 conf: -20; tim10 confirm: 46*; tim23-1 conf: 76*

Results for N#C/C(=C\c1cccnc1)C(=O)Nc1cccc2ccccc12 ?
TIM10 inh: 60*; tim23-1 inh: 77*; NALP3 yeast inh: 11; NALP1 inh: 12; tim10-1 inh: 61*; tim10-1 conf: 58*; tim10 confirm: 73*; tim23-1 conf: 78*

How did Cn1c(=O)c2c(SCC(=O)NCCc3ccccc3)nc(C3CC3)nc2n(C)c1=O do in these assays?
TIM10 inh: 3; tim23-1 inh: 12; NALP3 yeast inh: 3; tim10-1 inh: 5

Results for O=C(CN1CCN(S(=O)(=O)c2ccc(F)cc2)CC1)NC1CCCC1 ?
TIM10 inh: 3; tim23-1 inh: 1; NALP3 yeast inh: 23; NALP1 inh: 5; tim10-1 inh: -1

How did CCOc1cccc(CNc2ccc(O)cc2)c1OCc1ccc(Cl)cc1Cl do in these assays?
TIM10 inh: 33; tim23-1 inh: 62*; NALP3 yeast inh: 5; NALP1 inh: 11; tim10-1 inh: 42*; tim10-1 conf: 35*; tim23-1 conf: 54*

What do the screens show for `Cc1ccc(N=N/C(=C\O)C(=O)c2ccc(Cl)cc2)cc1`?
TIM10 inh: 36; tim23-1 inh: 60*; NALP3 yeast inh: 8; NALP1 inh: 14; tim10-1 inh: 48*; tim10-1 conf: 42*; tim23-1 conf: 63*

How did Cc1ccc(C(=O)NC(=S)NNC(=O)c2ccccc2[N+](=O)[O-])cc1 do in these assays?
TIM10 inh: 47*; tim23-1 inh: 61*; NALP3 yeast inh: 11; NALP1 inh: 14; tim10-1 inh: 47*; tim10-1 conf: 42*; tim10 confirm: 61*; tim23-1 conf: 49*

What do the screens show for `Cc1cccc(NC(=O)CSCC(=O)Nc2ccccc2N2CCCC2)c1`?
TIM10 inh: -15; tim23-1 inh: 17; NALP3 yeast inh: 15; NALP1 inh: 22; tim10-1 inh: -1

What do the screens show for `O=C(CC(=O)c1ccccc1O)c1cccc(F)c1`?
TIM10 inh: -5; tim23-1 inh: 34; NALP3 yeast inh: 32; NALP1 inh: -3; tim10-1 inh: 7

How did CC1(C)CC(NC(=O)COc2ccc3c4c(c(=O)oc3c2)CCCC4)CC(C)(C)N1 do in these assays?
TIM10 inh: 5; tim23-1 inh: 0; NALP3 yeast inh: 8; NALP1 inh: 20; tim10-1 inh: 0

Results for Cc1cccc(OCCN2CSC(=S)N(C)C2)c1 ?
TIM10 inh: 26; tim23-1 inh: 59*; NALP3 yeast inh: 49; NALP1 inh: -8; tim10-1 inh: 42*; tim10-1 conf: 14; tim23-1 conf: 76*

Results for OCCN1CCN(C(c2cccs2)c2ccc3cccnc3c2O)CC1 (stereo unspecified) ?
NALP1 inh: -21

Results for COc1ccc(/C=N/NC(=O)c2nn(C)cc2Br)cc1CSCc1ccco1 ?
TIM10 inh: 26; tim23-1 inh: 52*; NALP3 yeast inh: 18; NALP1 inh: 10; tim10-1 inh: 44*; tim10-1 conf: 20; tim23-1 conf: 47*

How did O=S(=O)(c1ccccc1)c1cnn(-c2ccccc2)c1-c1ccc(F)cc1 do in these assays?
TIM10 inh: 20; tim23-1 inh: 30; NALP3 yeast inh: 1; NALP1 inh: 1; tim10-1 inh: 33

How did Oc1ccc(Br)cc1/C=N/n1c(-c2ccccc2)n[nH]c1=S do in these assays?
TIM10 inh: 22; tim23-1 inh: 57*; NALP3 yeast inh: 10; NALP1 inh: -2; tim10-1 inh: 46*; tim10-1 conf: 41*; tim23-1 conf: 59*

Results for COc1ccc(C(=O)c2coc3c2C(=O)C(=O)c2ccccc2-3)cc1 ?
TIM10 inh: 94*; tim23-1 inh: 85*; NALP3 yeast inh: 25; NALP1 inh: 10; tim10-1 inh: 94*; tim10-1 conf: 93*; tim10 confirm: 97*; tim23-1 conf: 93*

Results for Cc1cc(C)n2nc(SCc3ccc(F)cc3Cl)nc2n1 ?
TIM10 inh: 15; tim23-1 inh: 37; NALP3 yeast inh: 27; NALP1 inh: 10; tim10-1 inh: 2

What do the screens show for `COC(=O)c1ccc(N2C(=O)CC(SCC(=O)Nc3ccc(OC)cc3)C2=O)cc1` (stereo unspecified)?
TIM10 inh: 13; tim23-1 inh: 28; NALP3 yeast inh: 18; tim10-1 inh: 21

Results for CCN(c1ccc(C)cc1C)S(=O)(=O)c1nnc(NC(=O)C(C)(C)C)s1 ?
TIM10 inh: 7; tim23-1 inh: 15; NALP3 yeast inh: 9; NALP1 inh: -1; tim10-1 inh: 14

What do the screens show for `Oc1ccccc1N=Cc1c(O)ccc2oc3c(c12)CCCC3`?
TIM10 inh: 38; tim23-1 inh: 52*; NALP3 yeast inh: 29; NALP1 inh: 2; tim10-1 inh: 47*; tim10-1 conf: 55*; tim23-1 conf: 73*
